Screening results: PubChem BioAssay, several laboratories
Shown are actives, neighbours in structure and some others; about 2.6% of the full set was active somewhere.
TROY NFkB inh: blocks TROY-dependent signaling in reporter cells; 360,000 tested, 0.98% active; Q293 LMP1-TROYcd NF-kB luciferase reporter, 4 h; inhibition, % at 10 µM;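 active means compounds whose plate-normalised and pattern-corrected inhibition of the luciferase reporter signal at the single screening dose is 50% or more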
LGR2 antag: blocks bursicon-induced cAMP signaling via Drosophila LGR2. HEK293 LGR2, CRE-luciferase, bursicon-stimulated, 4 h. inhibition, % at 9.99 µM. 380,000 tested, 0.35% active. AID 720647;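 active means drop in luminescence signal, shown as inhibition above about 50% in the replicate tests, limit read from the data, passing the limit was not always enough; inconclusive means probably only some replicates passing the limit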;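 further: agonist challenge used bursicon conditioned medium at about half maximal strength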
EWS-Fli inh: blocks EWS/Fli oncoprotein-driven transcription; inhibition, % at 12.6 µM; 350,000 tested, 0.67% active; A673 NR0B1-luciferase reporter, viability-normalised;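 active means mean inhibition of at least 50% after viability correction, with every replicate also passing that limit; inconclusive means mean reaches 50% but only one of two replicates passes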;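 further: firefly luciferase signal divided by Alamar Blue viability fluorescence both relative to DMSO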
EBV LMP1 NFkB: inhibitors of Epstein-Barr LMP1-induced NF-kappaB reporter; 350,000 tested, 0.69% active; inhibition, % at 12.5 µM; LMP1-induced NF-kappaB luciferase reporter cells, luminescence; in the data active means inhibition above about 41%; inconclusive means no clear call, values can overlap the other calls
TWEAK Fn14 block: inhibitors of TWEAK-Fn14 interaction signaling; TWEAK-stimulated Fn14 reporter cells, luciferase luminescence, 8 h; inhibition, % at 10 µM; 360,000 tested, 2% active; in the data active means inhibition above about 50%
Numbers stand for hits; 0 = inactive; ? = inconclusive; - = no result shown.

SMILES	TROY NFkB inh	LGR2 antag	EWS-Fli inh	EBV LMP1 NFkB	TWEAK Fn14 block
Cc1c(-c2ccccc2)oc2c(C(=O)N3CCN(c4ccccc4F)CC3)cccc2c1=O	0	0	-	0	54.1
O=C(Nc1nc2ccccc2s1)c1ccc(N2CCCCC2)c([N+](=O)[O-])c1	0	-	0	0	81.1
CCOC(=O)c1c(C)[nH]c(C(=O)N/N=C\c2ccccc2O)c1C	0	0	0	52	0
COc1ccc(-c2cc3nc(NCc4ccc(N(C)C)cc4)n(C)c(=O)c3s2)cc1OC	0	74.2	0	-	79.9
C[C@@H]1CN([C@H](C)CO)C(=O)c2cc(NC(=O)CCCN(C)C)ccc2O[C@H]1CN(C)S(C)(=O)=O	-	0	-	-	-
CCCNC(=O)N1CC(=O)N2[C@H](C1)[C@H](c1ccc(C#Cc3cccc(OC)c3)cc1)[C@@H]2CO	-	-	0	-	-
CC(=O)c1ccc(NC(=O)c2ccc(NC(=O)CCS(=O)(=O)c3cccs3)cc2)cc1	51.0	0	0	0	0
CCc1ccc(NC(=O)c2noc3c2CCCCC3)cc1	0	-	-	0	0
COc1ccc(C(=O)N/N=C/c2cccc3cccnc23)cc1	-	-	-	0	105
Cc1ccc(S(=O)(=O)NC(C)c2ccccc2)cc1[N+](=O)[O-] (configuration not stated)	0	0	0	50.4	0
C[C@H](CO)N1C[C@H](C)[C@H](CN(C)S(=O)(=O)c2ccc(Cl)cc2)OCc2ccccc2-c2c(n(C)c3ccccc23)C1=O	0	0	0	0	61.8
O=C(C[C@@H]1C[C@H]2c3cc(NC(=O)Nc4ccccc4)ccc3O[C@H]2[C@@H](CO)O1)NCCN1CCCCC1	-	0	0	-	-
O=C(N/N=C\c1c(O)ccc2ccccc12)c1ccc(S(=O)(=O)N2CCCCC2)cc1	0	0	-	68	0
COc1ccc(CCNC(=O)CNS(=O)(=O)c2ccc(Cl)cc2)cc1	0	0	0	-	0
CCOC(=O)c1c(C)[nH]c(C(=O)COC(=O)CNC(=O)C2CCCCC2)c1C	69	0	-	0	0
CCN(CC)S(=O)(=O)c1cccc(NC(=O)COC(=O)c2[nH]c(C)c(C(C)=O)c2C)c1	0	0	0	0	65
CC(C)CC#Cc1ccc2c(c1)O[C@@H](CN(C)Cc1ccc3c(c1)OCO3)[C@@H](C)CN([C@@H](C)CO)S2(=O)=O	-	0	58.1	-	-
COc1cc(OC)cc(-c2c(C#Cc3ccsc3)c3cc(-c4cc(OC)c(OC)c(OC)c4)ccc3n2C)c1	0	0	0	89	0
COCC(=O)N1C[C@H](C)[C@H](OC)CN(C)C(=O)c2cc(NC(=O)C3CCC3)ccc2OC[C@H]1C	-	0	0	-	-
COc1cc(/C=C/C(=O)c2ccc(C)c([N+](=O)[O-])c2)cc(OC)c1O	0	0	0	0	69
C[C@@H]1CN([C@H](C)CO)C(=O)c2cc(NC(=O)C3CCCCC3)ccc2O[C@@H]1CN(C)C(=O)Nc1ccc(C(F)(F)F)cc1	-	0	0	-	-
C[C@H](CO)N1C[C@H](C)[C@@H](CN(C)C(=O)Nc2ccccc2)OCCCC[C@H](C)Oc2ccc(NC(=O)Nc3ccc(F)cc3)cc2C1=O	-	0	0	-	-
CC(C)CNC(=O)c1ccccc1NC(=O)CN(c1ccc2c(c1)OCCO2)S(C)(=O)=O	0	0	-	0	89.7
Cc1nn(-c2ccccc2)c(Cl)c1/C=C1\SC(=S)NC1=O	51	-	-	0	0
Cc1cc(C)c(C#N)c(SCC(=O)c2ccc(Cl)cc2Cl)n1	0	0	0	0	57
SMILES	TROY NFkB inh	LGR2 antag	EWS-Fli inh	EBV LMP1 NFkB	TWEAK Fn14 block
CCOC(=O)c1c(C)[nH]c(C(=O)CSc2ccccc2)c1C	0	-	-	0	67
CO[C@@H]1CN(C)C(=O)c2cc(NS(=O)(=O)c3ccc(F)cc3)ccc2OC[C@@H](C)NC[C@@H]1C	-	0	0	-	-
Cc1nc(N2CCOCC2)c2cc(-c3ccccc3)sc2n1	0	-	-	0	0
COc1ccc2nc(C)cc(N/N=C/c3cccc(OC)c3O)c2c1	0	0	68	0	0
CC(C)NC(=O)N(C)C[C@H]1Oc2ccc(NS(=O)(=O)c3cn(C)cn3)cc2CC(=O)N([C@H](C)CO)C[C@H]1C	-	0	0	-	-
CCOC(=O)c1sc(NC(=O)c2ccc(Cl)s2)cc1C	0	0	0	0	0
C=CCn1c2ccccc2c2nnc(SCCN3CCCCC3)nc21	0	0	0	0	0
CC(=O)OC(=C(OC(C)=O)c1ccccc1)c1ccccc1	0	0	0	0	0
CCCCNS(=O)(=O)c1ccc(NC(=O)C(Sc2ccccc2)c2ccccc2)cc1 (configuration not stated)	0	0	-	0	63
C[C@@H]1CCCCO[C@@H](CN(C)S(=O)(=O)c2ccccc2)[C@H](C)CN([C@H](C)CO)C(=O)c2cc(NC(=O)NC3CCCCC3)ccc2O1	-	0	0	-	-
N#C/C(=N\Nc1ccccc1)C(N)=S	0	0	0	0	0
CCS(=O)(=O)c1ncc(Cl)c(C(=O)Nc2ccc(S(=O)(=O)N(C)c3ccccc3)cc2)n1	88	0	-	57	100
OC1(c2cccc(C(F)(F)F)c2)CCN(c2ncnc3c2[nH]c2ccccc23)CC1	53	-	-	0	58
CCc1oc2ccccc2c1C(=O)c1cc(Br)c(O)c(Br)c1	52	0	0	0	0
Cc1cc(=O)oc2c3c(cc(OCC(=O)N[C@@H](C)C(=O)O)c12)OC(C)(C)CC3	0	0	0	0	76
O=C(C[C@H]1C=C[C@H](NC(=O)C2CCOCC2)[C@@H](CO)O1)NCc1ccncc1	-	0	0	-	-
CC(=O)N(C)C[C@@H]1Oc2cc(C#CC(C)C)ccc2S(=O)(=O)N([C@H](C)CO)C[C@H]1C	-	0	0	-	-
CN(C)CC#Cc1ccc([C@@H]2[C@@H](CO)N3CCCCN(C(=O)C4CCC4)C[C@@H]23)cc1	-	0	0	-	-
COc1ccc(OC)c2c1sc(=NC(=O)C1CCCCC1)n2C	0	0	0	0	0
O=C(Nc1ccccc1F)N(CCCN1CCOCC1)Cc1cc2cc3c(cc2[nH]c1=O)OCCO3	58	-	-	0	0
CC1=CN2C(=N)/C(=C/c3ccc(C)o3)C(=O)N=C2S1	0	0	-	0	66
Cc1cc(C)cc(Oc2ccc(-c3nnc(-c4ccccc4)o3)cc2[N+](=O)[O-])c1	87.3	-	0	0	101.0
COc1ccc(-n2nnnc2S(=O)(=O)Cc2ccc(C(=O)O)cc2)cc1	0	-	-	0	0
COc1cccc(CNC(=O)C[C@@H]2CC[C@@H](NC(=O)C3CCC3)[C@H](CO)O2)c1	-	0	0	-	-
Cc1cc(C)c(NS(=O)(=O)c2cccc3cccnc23)c(C)c1	0	0	0	0	0
Cc1ccccc1S(=O)(=O)N1C[C@@H](O)COC[C@H]2O[C@H](CC(=O)NCc3ccccc3Cl)CC[C@@H]21	-	0	0	-	-
Cc1ccc(C(=O)c2coc3c2C(=O)C(=O)c2ccccc2-3)cc1	0	-	-	0	0
CN1C/C(=C/c2cccnc2)C(=O)/C(=C/c2cccnc2)C1	0	0	-	0	65
